Exocytosis inh – LAMP-1 surface exposure blockers, TALL-104 cells – cell-based, flow cytometry, MLPCN library, primary screen. inhibition, % at 10 µM. actives 0.66% (n = 360,000). TALL-104 LAMP-1 surface exposure; cells stimulated with thapsigargin and PMA. AID 651702, 2012;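 active = inhibition above about 55%, limit read from the data; inconclusive = no clear call, values can overlap the other calls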
Myeloid diff MLP – induction of myeloid progenitor differentiation, primary screen, cell-based, flow cytometry, MLPCN library. ER-HoxA9 myeloid progenitors, lysozyme-GFP differentiation. calls only at 10 µM. actives 1% (n = 360,000). AID 624256, 2012;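 active = normalized GFP-positive differentiation at or above the plate's own cutoff, the solvent-only control mean plus 3 SD; inconclusive = no clear call, values can overlap the other calls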;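 note: cells exposed to compound for four days before flow analysis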
ABCB6 inh 2 – ABCB6 transporter inhibitors, primary screen, K562-ABCB6 cells, flow cytometry, MLPCN library; ATP-binding cassette sub-family B member 6 (Homo sapiens), Q9NP58; K562-ABCB6 porphyrin accumulation, 1 h; stronger effect = lower value; fluorescence ratio to DMSO, % at 10 µM; actives 0.19% (n = 360,000); AID 602162, 2011;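 active = fluorescence ratio to DMSO below 75%, the collection mean minus 3 SD; inconclusive = too few cells collected in the well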;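 note: signal is porphyrin accumulated inside mitochondria; 100% equals median channel fluorescence of DMSO control wells; lower ratio means ABCB6 inhibition with less porphyrin fluorescence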
ABCB6 inh CP1 – ABCB6 transporter inhibitors, confirmation, K562-ABCB6 cells, flow cytometry, cherry pick 1. shares compounds with ABCB6 inh 2. K562-ABCB6 porphyrin accumulation, 1 h; stronger effect = lower value. ratio response (% of DMSO), % at 10 µM. 700 tested, under 10 active. AID 602430, 2012;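 active = repeat-averaged ratio response below 75% of DMSO, the collection mean minus 3 SD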;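 note: median porphyrin fluorescence at 575 nm with 488 nm excitation from mitochondria; lower ratio means less porphyrin signal so ABCB6 inhibition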
Numbers without * were called inactive; i = inactive; u = inconclusive; x = no result given; + = active, no number. A selection: hits, their analogues and other compounds. The true share with any hit is near 1.8%.

SMILES	Exocytosis inh	Myeloid diff MLP	ABCB6 inh 2	ABCB6 inh CP1
CCN(CC(=O)Nc1ccc(NC(C)=O)cc1)C(=O)c1cccc(S(=O)(=O)N2CCCC2)c1	-5.5	i	99.0	x
COC(=O)c1ccc(-c2ccc(F)cc2)nc1C	7.4	i	63.0*	99.0
Cn1c(SCC(=O)N2CCOCC2)nnc1-c1ccc(Cl)cc1Cl	0.6	i	73.0*	103.0
COc1ccc(CCCNC(=O)C2(C)Cc3c(-c4ccc(C(N)=O)cc4)ccnc3O2)cc1 (centres undefined)	6.7	i	71.0*	98.0
Cc1ccc(S(=O)(=O)CCC(=O)OCC(=O)NC(C)c2ccccc2)cc1 (centres undefined)	-3.5	i	94.0	x
Cc1cc(C)n2nc(C(=O)OCC(=O)Nc3cc(S(=O)(=O)N4CCOCC4)ccc3Cl)nc2n1	5.3	i	101.0	x
O=C(CCl)N1N=C(c2ccco2)CC1c1ccco1 (centres undefined)	-2.0	u	103.0	x
O=C(NCC1CC1)c1ccc(Oc2cc(Cl)cc(Cl)c2)o1	-1.1	i	98.0	x
COc1ccccc1NS(=O)(=O)c1cccc(NC(=O)c2cncc(Br)c2)c1	3.9	i	96.0	x
O=C(COC(=O)CCCC1=NS(=O)(=O)c2ccccc2N1)Nc1ccc(Br)cc1	-4.8	u	104.0	97.0
COCCNc1nc(Oc2ccc(CC(=O)OC)cc2)c2sc(-c3ccccc3)cc2n1	5.7	i	101.0	x
O=C(NCc1ccccc1)N1CCOCC1	-5.5	i	94.0	x
COc1ccc(-c2cc(C)no2)cc1S(=O)(=O)N(C)Cc1ccco1	-0.5	i	94.0	x
COC(=O)C(NC(=O)CCc1nnc2ccc(N3CCC(C)CC3)nn12)C(C)C (centres undefined)	-1.2	i	97.0	117.0
COc1ccc(CN2CCN(C(=O)CCC(=O)Nc3nnc(C(F)(F)F)s3)CC2)cc1F	-10.4	i	104.0	x
COc1ccccc1S(=O)(=O)N(C)C[C@H]1Oc2cc(C#CCC3CCCC3)ccc2S(=O)(=O)N([C@H](C)CO)C[C@H]1C	25.0	i	95.0	x
CCCC(O)(c1ccc(CC)cc1)C(CN1CCOCC1)c1ccccc1 (centres undefined)	20.7	i	126.0	x
CC(C)c1ccc([N+](=O)[O-])cc1S(=O)(=O)N1CCN(C)CC1	-3.3	i	72.0*	98.0
CCSc1ccc([C@@H]2[C@H]3C(=O)N(CC)C(=O)[C@H]3[C@]3(C(=O)OC)CCCCN23)cc1OC	-0.7	i	100.0	x
CSc1ccc(S(=O)(=O)NCc2ccccc2Cl)cc1	2.4	i	89.0	x
O=C(CN1CCOCC1)Nc1ccc(NC(=O)c2ccccc2F)cc1	-3.2	i	95.0	x
CCC(=O)NCCNc1nc2cc(C)c(C)cc2cc1C#N	0.3	i	88.0	x
Cc1cc(S(=O)(=O)N2CCCCC2CCNC(=O)C(=O)NC2CC2)ccc1F (centres undefined)	-3.7	i	93.0	x
Cc1ccc(S(=O)(=O)Cc2ccc(C(=O)N3CCC(C(N)=O)CC3)o2)cc1	-2.4	i	55.0*	98.0
COc1ccc(-c2csc(C(C)(O)c3ccc(F)c(F)c3)n2)cc1 (centres undefined)	-11.0	i	95.0	x
SMILES	Exocytosis inh	Myeloid diff MLP	ABCB6 inh 2	ABCB6 inh CP1
N#Cc1c(Oc2ccc3ccccc3c2)sc(C(=O)c2ccccc2)c1N	41.9	i	94.0	x
CCC(C)NC(=O)CCc1nnc2ccc(N3CCC(C)CC3)nn12 (centres undefined)	6.6	i	61.0*	99.0
O=C(Oc1c(CN2CCOCC2)cc(Cl)c2cccnc12)c1ccc(F)cc1	0.5	+	92.0	x
CC1CCCCN1S(=O)(=O)c1ccc(N(C(=O)c2cnccn2)C(C(=O)NC2CCCC2)c2cccs2)cc1 (centres undefined)	2.4	i	70.0*	101.0
Nc1ccccc1C(=O)NC1CCCNC1=O (centres undefined)	-6.6	i	100.0	x
CS(=O)(=O)NCCSCc1ccccc1	1.1	i	99.0	x
Cc1ccc(F)c(S(=O)(=O)NC(=O)C2(C)CCN2C(=O)C2(c3ccc(Cl)cc3)CC2)c1 (centres undefined)	-2.2	i	975.0	99.0
COC(=O)C1=C(C(=O)OC)[C@]2([C@@H]3CC=CCN[C@@H](Cc4ccccc4)C(=O)N3Cc3ccccc3)C=C[C@H]1O2	13.4	i	96.0	x
O=C(CCNS(=O)(=O)c1ccc(Br)cc1)NCc1ccc2c(c1)OCO2	0.5	i	62.0*	98.0
COc1ccc(C2NCCc3c2[nH]c2ccccc32)cc1CN1CCc2cc(OC)c(OC)cc2C1C (centres undefined)	15.1	i	108.0	x
CCn1ccc2cc(OC)ccc2c1=S	4.2	i	87.0	x

Source: PubChem BioAssay
